Reference: PubChem BioAssay (NCI)
Values joined by “and” are separate entries in the source; they are usually repeats but may differ in a detail not shown here. Identical values can stand only once. This is part of a sample that, as a whole, favours compounds with a hit. Of some 83,000 tested, about 20% had one in any assay.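 Percent growth is the endpoint: 0 to 100 indicates growth inhibition (40 means 60% inhibition), 0 means no net growth, and negative values indicate cell death.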 Active and inactive are the calls of the source. The calls were made as follows: active = growth percent below 10; inactive = the rest.

tested on: MDA-MB-468 breast; experiment: NCI-60 one-dose screen, 48 h (100 = growth as untreated, 0 = no growth, -100 = all killed); conditions: 10 µM unless noted

Compound	growth
CCN(CC)CCC(CNc1c2ccc([N+](=O)[O-])cc2nc2cc(OC)c(OC)cc12)c1ccccc1 (configuration not stated)	-58% (active) and -86.9% (active)
CNC(=O)c1c(NC(=O)c2ccc(C(C)(C)C)cc2)sc2c(CN(C)C)c(O)ccc12	-60.5% (active)
CC[C@]12C=CCN3CC[C@@]4(c5cc(NC(=O)CCC(=O)O[C@H]6CC[C@H]7[C@@H]8CC[C@H]9CC(=O)CC[C@]9(C)[C@H]8CC[C@]67C)c(OC)cc5N(C)[C@H]4[C@@](O)(C(=O)OC)[C@@H]1OC(C)=O)[C@@H]32	73% (inactive)
COC(=O)CC[C@@H](C)[C@H]1CC[C@H]2[C@@H]3CC[C@@H]4C[C@H](O)CC[C@]4(C)[C@H]3C[C@H](O)[C@]12C	103% (inactive)
COc1ccc2c(c1)c(-c1nnc(N)nc1-c1c[nH]c3ccc(F)cc13)cn2C	2.84% (active)
COc1ccc(C2=CN3CC=CCC3CC2=O)cc1 (configuration not stated)	107% (inactive)
Cc1ccc(-n2nc3n(/c2=N\C(=O)NS(=O)(=O)c2ccc(C)cc2)CCN3C2=NCCN2)cc1	114% (inactive)
CCOC(=O)c1c(C)nc2c(c1N)/C(=C/c1cccs1)C(=O)N2Cc1ccccc1	47.6% (inactive)
CCOC(=O)C1=C(C)NC(SCc2nnc(-c3ccc(Cl)cc3)o2)=NC1c1ccc(Cl)cc1Cl (configuration not stated)	88.4% (inactive)
CCOc1ccc(-c2cc(C3(S(=O)(=O)c4ccc(C)cc4)CC=CC3)on2)cc1	72% (inactive)
Cc1ccc2c(Cn3cc(CSc4nc5ccccc5o4)nn3)cc(=O)oc2c1	113% (inactive)
c1ccc(-c2nc(N3CCOCC3)c3c4c(sc3n2)CCCCCC4)nc1	57.4% (inactive)
COc1cc(/C=C2\CCCC3=C2NC(C)=NC3c2cc(OC)c(OC)c(OC)c2)cc(OC)c1OC (configuration not stated)	-4.61% (active)
O=C(N/N=C/c1ccccc1SSc1ccccc1/C=N/NC(=O)c1ccccc1)c1ccccc1	51.9% (inactive)
CCN1C(=O)N(CC)C2C1NC(=S)N2/N=C/c1ccc(OC)cc1 (configuration not stated)	26.8% (inactive)
C=CCc1c(O)c(C(=O)/C=C/c2ccccc2)c(OC)c2ccoc12	6.58% (active)
NC(=O)Nc1cc(-c2cccc(F)c2)sc1C(=O)N[C@H]1CCCNC1	-60.5% (active)
O=C(Nc1ccccc1)Nc1ncnc2c1ncn2-c1ccccc1	74.3% (inactive)
C[C@@H]1CCC[C@H]1CC(N)C(=O)O (some centres not stated)	92.8% (inactive)
CCOc1ccc(NC(=O)c2ccoc2COc2ccccc2)cc1	113% (inactive)
Fc1ccc(-n2cc(COc3ncnc4sc5c(c34)CCCC5)nn2)cc1Cl	106% (inactive)
NCCNc1nc2ccccc2c2c(=O)c3cc(F)cc(Cl)c3sc12	-12.5% (active)
c1ccc2cc(C[n+]3ccn(CCCCCCCCCCn4cc[n+](Cc5ccc6ccccc6c5)c4)c3)ccc2c1	-28.3% (active)
O=C1c2nsnc2C(=O)c2c(F)c(F)c(F)c(F)c21	-50.4% (active)
O=C(CSc1ncc(-c2ccccc2)n1-c1ccccc1)Nc1ccc(-c2nc3ccccc3s2)cc1	15.4% (inactive)
Clc1cccc(Cl)c1Nc1ccc2nnc(-c3ccncc3)n2n1	104% (inactive)
CCSc1sc(-c2ccc(C)cc2)nc1[P+](c1ccccc1)(c1ccccc1)c1ccccc1	-61.4% (active)
